Measurements from PubChem BioAssay (NCATS).
“And” between values parts separate entries of the source, which are not always exact repeats. Equal entries are not always repeated. Results filed as inconclusive are left out. The source made the active and inactive calls. Unless noted, the call rests on the fitted dose curve.

Legend:
[1] = target: Cytochrome P450 3A4 (Homo sapiens) (UniProt P08684); experiment: qHTS Assay for Activators of Cytochrome P450 3A4 (AID 885; active means well fitted curve in the direction sought with a large enough effect; an effect the other way counts as inactive or inconclusive; further: nearly all actives have a fitted effect of over 65% in size)
Sequence of Cytochrome P450 3A4 (Homo sapiens) (P08684 whole entry, looked up): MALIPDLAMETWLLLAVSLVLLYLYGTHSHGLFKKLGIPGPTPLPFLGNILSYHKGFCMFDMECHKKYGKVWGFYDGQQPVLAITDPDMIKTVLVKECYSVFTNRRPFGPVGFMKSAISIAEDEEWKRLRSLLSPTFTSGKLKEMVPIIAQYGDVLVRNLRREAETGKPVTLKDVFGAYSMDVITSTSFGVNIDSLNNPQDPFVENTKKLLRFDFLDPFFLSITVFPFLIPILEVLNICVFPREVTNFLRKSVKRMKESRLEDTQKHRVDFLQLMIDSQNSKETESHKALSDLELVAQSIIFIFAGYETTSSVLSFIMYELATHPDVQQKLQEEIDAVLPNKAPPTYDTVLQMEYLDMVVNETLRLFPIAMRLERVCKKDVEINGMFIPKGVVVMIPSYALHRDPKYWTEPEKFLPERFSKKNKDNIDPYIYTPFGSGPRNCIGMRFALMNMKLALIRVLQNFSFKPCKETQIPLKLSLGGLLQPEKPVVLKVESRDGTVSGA
Summary of the method: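 Human CYP3A4 dealkylates Luciferin-PPXE to luciferin, which luciferase detection converts to light. Substrate was at its KM (25uM), buffer 200mM KPO4, reaction 60 min at RT.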

[2] = MultiTox-Fluor Cytotoxicity Assay - LYMP1-002 - Live Cells (AID 955; active means well fitted curve in the direction sought with a large enough effect; an effect the other way counts as inactive or inconclusive;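 further: potency means the concentration at half of the fitted maximal effect; cells exposed to compound for 16 hours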)
Summary of the method: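 In this qHTS viability format, lymphoblastoid cells (LYMP1-002, human) received compound for 16 hr at 37 C. Fluorogenic GF-AFC cleavage by viable cells was detected at 405/510 nm after 1 h at room temperature.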

[3] = MultiTox-Fluor Cytotoxicity Assay - LYMP1-002 - Dead Cells (AID 960; active means well fitted curve in the direction sought with a large enough effect; an effect the other way counts as inactive or inconclusive; further: potency means the concentration at half of the fitted maximal effect; nearly all actives have a fitted effect of over 60% in size)
Summary of the method: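 Concentration-dependent increases in membrane-leaked protease activity are quantified in LYMP1-002 cells after 16 hr treatment; values are normalized against DMSO and tetraoctylammonium bromide (15 uM) controls and AC50 derived by Hill modeling.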

[4] = target: Bile acid receptor (Homo sapiens) (UniProt Q96RI1); experiment: qHTS assay for small molecule agonists of farnesoid X receptor signaling (AID 588527); details: HEK293T FXR-UAS-bla, beta-lactamase ratio, 16 h; activation: stronger effect = higher value;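 further: series mostly up to about 77 µM; 0% = vehicle basal and 100% = reference agonist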
Sequence of Bile acid receptor (Homo sapiens) (Q96RI1 whole entry, looked up): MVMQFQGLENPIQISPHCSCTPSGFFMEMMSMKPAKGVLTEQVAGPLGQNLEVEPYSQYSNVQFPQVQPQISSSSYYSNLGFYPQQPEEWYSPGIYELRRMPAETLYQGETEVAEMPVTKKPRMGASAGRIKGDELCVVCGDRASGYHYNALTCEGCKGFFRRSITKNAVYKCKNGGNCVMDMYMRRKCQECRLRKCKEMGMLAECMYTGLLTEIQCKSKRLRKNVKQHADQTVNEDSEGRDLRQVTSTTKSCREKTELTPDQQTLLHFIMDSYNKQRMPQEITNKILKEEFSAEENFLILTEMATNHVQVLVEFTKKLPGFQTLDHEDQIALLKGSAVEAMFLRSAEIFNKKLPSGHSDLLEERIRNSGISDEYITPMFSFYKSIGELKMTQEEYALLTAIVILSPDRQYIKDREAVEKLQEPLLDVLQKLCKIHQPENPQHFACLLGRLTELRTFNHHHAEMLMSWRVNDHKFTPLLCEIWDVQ
Summary of the method: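 FXR-UAS-bla HEK293T cells (10% dialyzed FBS) preincubated 5-7 h at 37 C, then compounds at up to 92 uM for 16 h at 37 C. CCF4 beta-lactamase read-out after 2 h RT. Normalized to chenodeoxycholic acid (100 uM) and DMSO; Hill fit gave EC50 and efficacy.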

[5] = qHTS assay for small molecule agonists of the antioxidant response element (ARE) signaling pathway (AID 651741; active means well fitted activation curve with a large enough effect in the signal ratio; the % refers to the signal ratio; further: potency means the concentration at half of the fitted maximal effect; on activation: % of control where 0% means no effect)
Summary of the method: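 Beta-lactamase reporter expression driven by the antioxidant response element in HepG2 cells was detected by fluorescence with LiveBLAzer B/G FRET substrate (2 h, room temperature) following 16 h compound treatment at 37 C.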

[6] = target: Androgen receptor (Homo sapiens) (UniProt P10275); experiment: qHTS assay for small molecule agonists of androgen receptor signaling (AID 588515; active means well fitted curve in the direction sought with a large enough effect in the signal ratio, with a control signal flat; the % refers to the signal ratio; further: on the % scale 0 is the no-effect control and ±100 the full control effect); details: AR-UAS-bla HEK293, beta-lactamase ratio, agonist 16 h; stronger effect = higher value
Sequence of Androgen receptor (Homo sapiens) (P10275 whole entry, looked up): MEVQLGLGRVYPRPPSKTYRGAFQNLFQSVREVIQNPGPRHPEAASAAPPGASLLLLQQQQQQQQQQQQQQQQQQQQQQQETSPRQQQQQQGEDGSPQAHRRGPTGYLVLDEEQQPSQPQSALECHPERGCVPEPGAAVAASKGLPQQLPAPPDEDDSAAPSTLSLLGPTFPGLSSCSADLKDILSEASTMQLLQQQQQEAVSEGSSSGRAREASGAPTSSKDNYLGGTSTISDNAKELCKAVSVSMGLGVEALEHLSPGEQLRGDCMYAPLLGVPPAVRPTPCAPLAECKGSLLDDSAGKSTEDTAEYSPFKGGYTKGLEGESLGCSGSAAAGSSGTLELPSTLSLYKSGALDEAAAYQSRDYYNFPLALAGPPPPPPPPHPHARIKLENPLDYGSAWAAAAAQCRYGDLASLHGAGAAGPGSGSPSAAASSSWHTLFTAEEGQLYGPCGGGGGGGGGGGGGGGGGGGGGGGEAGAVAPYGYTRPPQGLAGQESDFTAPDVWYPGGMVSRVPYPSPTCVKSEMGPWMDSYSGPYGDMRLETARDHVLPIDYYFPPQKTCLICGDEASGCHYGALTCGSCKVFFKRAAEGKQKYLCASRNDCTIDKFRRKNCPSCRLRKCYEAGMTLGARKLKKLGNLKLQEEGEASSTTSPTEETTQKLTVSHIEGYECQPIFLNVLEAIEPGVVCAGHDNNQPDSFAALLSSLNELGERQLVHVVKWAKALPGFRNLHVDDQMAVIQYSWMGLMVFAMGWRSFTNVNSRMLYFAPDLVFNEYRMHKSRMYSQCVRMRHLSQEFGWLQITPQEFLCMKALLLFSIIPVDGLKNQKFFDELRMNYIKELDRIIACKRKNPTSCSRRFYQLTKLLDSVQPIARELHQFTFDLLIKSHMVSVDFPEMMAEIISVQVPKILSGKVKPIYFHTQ
Summary of the method: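 Stimulation of an AR-responsive β-lactamase reporter in GripTite HEK293 cells was measured after 16 h compound exposure at 37 °C, via CCF4 fluorescence after 2 h RT. EC50 from Hill fits, normalized to R1881 at 30 nM.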

[7] = target: Androgen receptor (Homo sapiens) (UniProt P10275); experiment: qHTS assay for small molecule antagonists of androgen receptor signaling (AID 588516; active means well fitted curve in the direction sought with a large enough effect in the signal ratio, with a control signal flat, not every such curve was filed as active; the % refers to the signal ratio; further: on the % scale 0 is the no-effect control and ±100 the full control effect)
Summary of the method: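 Compounds tested in titration against 10 nM R1881 in AR-responsive bla reporter HEK 293 cells; CCF4 fluorescence (460/530 nm) after 16 h exposure gave IC50 and efficacy.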

[8] = target: Bile acid receptor (Homo sapiens) (UniProt Q96RI1); experiment: qHTS assay for small molecule antagonists of farnesoid X receptor signaling (AID 588526); further: on the % scale 0 is the no-effect control and ±100 the full control effect
Summary of the method: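 Concentration-response titrations were fitted to the Hill equation for half-maximal inhibition and maximal response, with data normalised to 50 uM chenodeoxycholic acid and DMSO control wells. Cells: FXR-UAS-bla HEK293T, dialyzed FBS.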

[9] = target: Glucocorticoid receptor (Homo sapiens) (UniProt P04150); experiment: qHTS assay for small molecule antagonists of glucocorticoid receptor signaling (AID 588533; active means well fitted inhibition curve with a large enough effect in the signal ratio, with a control signal flat, not every such curve was filed as active; the % refers to the signal ratio;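 further: cells stimulated with 2 nM dexamethasone as agonist; on the % scale 0 is the no-effect control and ±100 the full control effect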)
Sequence of Glucocorticoid receptor (Homo sapiens) (P04150 whole entry, looked up): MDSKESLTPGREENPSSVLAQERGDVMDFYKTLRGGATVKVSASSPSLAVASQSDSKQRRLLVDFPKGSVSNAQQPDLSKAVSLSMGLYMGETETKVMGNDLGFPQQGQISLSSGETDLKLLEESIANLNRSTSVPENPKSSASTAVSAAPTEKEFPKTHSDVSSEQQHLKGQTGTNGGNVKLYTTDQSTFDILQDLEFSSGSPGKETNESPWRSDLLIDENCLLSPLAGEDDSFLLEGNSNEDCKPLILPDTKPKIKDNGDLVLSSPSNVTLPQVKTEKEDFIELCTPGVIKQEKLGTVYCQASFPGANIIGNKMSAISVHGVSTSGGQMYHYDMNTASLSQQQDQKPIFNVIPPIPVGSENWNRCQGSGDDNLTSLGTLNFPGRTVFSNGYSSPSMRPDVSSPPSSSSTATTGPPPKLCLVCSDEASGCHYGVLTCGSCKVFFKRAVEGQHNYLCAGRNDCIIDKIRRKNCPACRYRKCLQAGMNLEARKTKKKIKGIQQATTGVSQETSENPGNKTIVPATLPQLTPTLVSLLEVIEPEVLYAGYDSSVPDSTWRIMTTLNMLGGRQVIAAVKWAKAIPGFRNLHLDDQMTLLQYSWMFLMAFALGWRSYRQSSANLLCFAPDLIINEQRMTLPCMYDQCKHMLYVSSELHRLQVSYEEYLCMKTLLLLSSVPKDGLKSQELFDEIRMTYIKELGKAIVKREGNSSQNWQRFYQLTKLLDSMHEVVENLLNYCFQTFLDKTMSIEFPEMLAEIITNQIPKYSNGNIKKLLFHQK
Summary of the method: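 Antagonist-mode qHTS: compound titrations added to GRE-bla HeLa cells, then dexamethasone 2 nM final; 18 h, 37 C. CCF4 FRET fluorescence normalized to dexamethasone and DMSO; IC50 from Hill fit.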

[10] = qHTS assay for small molecule antagonists of peroxisome proliferator-activated receptor delta signaling (AID 588535; active means well fitted inhibition curve with a large enough effect in the signal ratio, with a control signal flat, not every such curve was filed as active; the % refers to the signal ratio;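 on max response: cells co-treated with a PPAR-delta agonist as stimulator during compound exposure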); details: HEK293T PPARd-UAS-bla, beta-lactamase FRET ratio, 18 h; 460 nm channel
Summary of the method: (§1)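 Compounds tested in titration on PPAR-delta-UAS-bla HEK293T cells grown in charcoal/dextran-stripped serum (2%); beta-lactamase activity read via CCF4 emission at 460 and 530 nm.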

[11] = target: Peroxisome proliferator-activated receptor delta (Homo sapiens) (UniProt Q03181); experiment: as above
Sequence of Peroxisome proliferator-activated receptor delta (Homo sapiens) (Q03181 whole entry, looked up): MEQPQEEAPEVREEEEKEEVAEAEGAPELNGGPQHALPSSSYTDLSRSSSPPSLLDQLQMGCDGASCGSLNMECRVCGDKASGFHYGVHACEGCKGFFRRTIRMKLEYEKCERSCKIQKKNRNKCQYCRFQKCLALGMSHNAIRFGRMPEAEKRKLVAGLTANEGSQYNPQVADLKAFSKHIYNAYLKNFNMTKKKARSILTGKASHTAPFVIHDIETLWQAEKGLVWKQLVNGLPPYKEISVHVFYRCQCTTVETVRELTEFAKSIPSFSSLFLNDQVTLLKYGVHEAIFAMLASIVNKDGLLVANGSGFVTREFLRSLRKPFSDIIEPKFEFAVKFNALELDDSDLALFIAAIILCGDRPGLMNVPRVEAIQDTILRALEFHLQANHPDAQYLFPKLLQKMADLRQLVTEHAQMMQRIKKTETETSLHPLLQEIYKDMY
Summary of the method: as §1

[12] = target: Peroxisome proliferator-activated receptor gamma (Homo sapiens) (UniProt P37231); experiment: qHTS assay for small molecule agonists of peroxisome proliferator-activated receptor gamma signaling (AID 588536; active means well fitted curve in the direction sought with a large enough effect in the signal ratio, with a control signal flat, not every such curve was filed as active; the % refers to the signal ratio;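 further: 0% = DMSO basal wells and 100% = rosiglitazone at 2 µM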)
Sequence of Peroxisome proliferator-activated receptor gamma (Homo sapiens) (P37231 whole entry, looked up): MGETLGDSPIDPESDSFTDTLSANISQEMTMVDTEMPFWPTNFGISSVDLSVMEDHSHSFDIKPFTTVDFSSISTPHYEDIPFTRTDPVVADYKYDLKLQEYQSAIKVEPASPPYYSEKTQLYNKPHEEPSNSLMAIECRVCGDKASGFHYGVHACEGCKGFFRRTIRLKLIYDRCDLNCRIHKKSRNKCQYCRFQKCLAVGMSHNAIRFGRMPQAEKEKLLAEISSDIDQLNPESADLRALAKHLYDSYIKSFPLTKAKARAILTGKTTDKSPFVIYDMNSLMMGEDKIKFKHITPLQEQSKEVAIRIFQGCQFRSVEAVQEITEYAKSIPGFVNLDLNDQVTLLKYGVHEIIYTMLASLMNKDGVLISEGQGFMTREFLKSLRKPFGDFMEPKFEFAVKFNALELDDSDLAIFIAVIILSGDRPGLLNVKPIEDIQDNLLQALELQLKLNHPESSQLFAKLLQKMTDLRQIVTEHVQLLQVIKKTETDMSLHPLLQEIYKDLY
Summary of the method: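 Cells were plated and held 6–6.5 h at 37 C, then compounds were added as a titration series. After a further 16 h, CCF4 dye was loaded for 2 h at room temperature and emission at 460/530 nm recorded.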

[13] = target: Peroxisome proliferator-activated receptor gamma (Homo sapiens) (UniProt P37231); experiment: qHTS assay for small molecule antagonists of peroxisome proliferator-activated receptor gamma signaling (AID 588537; active means well fitted inhibition curve with a large enough effect in the signal ratio, with a control signal flat, not every such curve was filed as active; the % refers to the signal ratio;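 further: reporter cells co-stimulated with 50 nM rosiglitazone agonist during compound treatment; % of control where 0% means no effect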)
Summary of the method: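 HEK293 cells, PPAR-gamma-UAS-bla, 3000/well. Pre-incubation 6-6.5 h, 37 C. Compound titration with rosiglitazone 50 nM final, 16 h. CCF4 dye, 2 h RT, dual-emission fluorescence.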

[14] = qHTS assay for small molecule activators of the nuclear factor-kappa B (NF-kB) signaling pathway (AID 651749; active means well fitted activation curve with a large enough effect in the signal ratio; the % refers to the signal ratio; further: series mostly up to about 77 µM; % of control where 0% means no effect); details: NF-kB-bla ME-180 cells, beta-lactamase FRET ratio, 16 h; activation: stronger effect = higher value
Summary of the method: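 Beta-lactamase reporter expression, controlled by NF-kB response elements in ME-180 cells, was quantified fluorometrically via FRET disruption; cells at 2,000/well had been incubated with 23 nL test compound for 16 hr.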

[15] = qHTS assay for small molecule activators of the human pregnane X receptor (PXR) signaling pathway (AID 720659; call rule not given here; further: 0% is about no effect)

O=Nc1ccc(Nc2ccccc2)cc1
active: Potency [2] 6.31 µM | Potency [3] 3.98 µM | Potency [5] 54.5 µM
inactive: Potency [1] | activation [4] 15.6%

CCNc1nc(Cl)nc(NC(C)(C)C)n1
33.2%: max response [10]
inactive: activation [6] -15.6% | Potency [7] | Potency [8] | activation [4] 0.616% | Potency [9] | Potency [11] | Potency [12] | Potency [13] | activation [14] -1.02%

CNC(=O)/C=C(\C)OP(=O)(OC)OC
32.8%: max response [10]
inactive: activation [4] 6.76% | Potency [11] | Potency [12] | Potency [13] | Potency [5]

CC(=O)[C@H]1[C@H](C#N)C[C@H]2[C@@H]3CC=C4C[C@@H](O)CC[C@]4(C)[C@H]3CC[C@@]21C
inactive: activation [4] -2.16% and -0.929%

C=CC1(C)OC(=O)N(c2cc(Cl)cc(Cl)c2)C1=O (stereo not given)
-9.9%: max response [10]
inactive: activation [4] -2.77% | Potency [9] | Potency [11] | Potency [12] | Potency [13] | activation [14] -0.261%

CC(C)C(=O)OCC(C)(C)C(OC(=O)C(C)C)C(C)C (stereo not given)
-3.86%: max response [10]
inactive: Potency [9] | Potency [11] | Potency [12] | Potency [13] | Potency [5] | activation [14] -2.62%

CC(C)(C)OOC(C)(C)c1ccc(C(C)(C)OOC(C)(C)C)cc1
inactive: activation [6] 4.74% | Potency [7] | Potency [8] | activation [4] 3.45% | Potency [11] | Potency [13] | Potency [5] | activation [14] 0.854%
6.63%: max response [10]

Nc1ccc([N+](=O)[O-])cc1Cl
-22.4%: max response [10]
inactive: activation [6] -9.37% | Potency [8] | activation [4] -2.5% | Potency [9] | Potency [11] | Potency [5] | activation [14] 0.235% | outcome [15]

CS/C(C)=N/OC(=O)N(C)SN(C)C(=O)O/N=C(\C)SC
-23.5%: max response [10]
inactive: activation [6] -1.29% | Potency [7] | Potency [8] | activation [4] 3.69% | Potency [9] | Potency [11] | Potency [12] | Potency [5] | activation [14] -0.513% | outcome [15]

COC(=O)c1ccccc1CS(=O)(=O)NC(=O)Nc1nc(OC)cc(OC)n1
-1.25%: max response [10]
inactive: Potency [8] | activation [4] -0.439% | Potency [9] | Potency [11] | Potency [12] | Potency [13] | Potency [5] | activation [14] -0.866% | outcome [15]

CC(C)(c1ccccc1)c1cc(-n2nc3ccccc3n2)c(O)c(C(C)(C)c2ccccc2)c1
10.7%: max response [10]
active: Potency [5] 61.1 µM
inactive: Potency [9] | Potency [11] | Potency [13] | activation [14] 0.903% | outcome [15]

O=S(=O)(c1ccc(O)cc1)c1ccc(O)cc1
45.2%: max response [10]
inactive: Potency [8] | activation [4] -2.06% | Potency [9] | Potency [11] | activation [14] -0.813% | outcome [15]

Clc1ccc(C(Cl)(Cl)Cl)cc1
inactive: Potency [8] | activation [4] -1.93% | Potency [9] | outcome [15]

COc1nc(C)nc(NC(=O)NS(=O)(=O)c2ccccc2CCC(F)(F)F)n1
inactive: activation [6] 6.02% | Potency [7] | Potency [8] | activation [4] 1.64% | Potency [9] | Potency [11] | Potency [12] | Potency [13] | Potency [5] | activation [14] -0.385% | outcome [15]
34.6%: max response [10]

CCNc1nc(NC(C)(C)C)nc(SC)n1
44.7%: max response [10]
inactive: Potency [8] | Potency [9] | Potency [11] | Potency [12] | Potency [13] | activation [14] -1.56%

CCOP(=O)(OCC)SCSCC
-57%: max response [10]
inactive: activation [6] 6.75% | Potency [7] | Potency [8] | activation [4] -0.362% | Potency [9] | Potency [11] | Potency [12] | Potency [13] | Potency [5] | activation [14] -2%

CCC/C(=N\OCC)C1=C(O)CC(CC(C)SCC)CC1=O (stereo not given)
-49.6%: max response [10]
inactive: Potency [9] | Potency [11] | Potency [12] | Potency [5] | activation [14] 0.879% | outcome [15]

CNC(=S)S
-6.57%: max response [10]
inactive: Potency [9] | Potency [11] | Potency [12] | activation [14] -2.14% | outcome [15]

CCOP(=S)(OCC)Oc1nc(Cl)n(C(C)C)n1
inactive: activation [14] 1.85%

CCCN(CCC)c1c([N+](=O)[O-])cc(C(F)(F)F)c(N)c1[N+](=O)[O-]
inactive: activation [4] 9.33%

Nc1cnn(-c2ccccc2)c(=O)c1Cl
13.7%: max response [10]
inactive: Potency [9] | Potency [11] | Potency [12] | Potency [13] | activation [14] -0.283% | outcome [15]

CCOc1nc(C(Cl)(Cl)Cl)ns1
inactive: Potency [11] | Potency [12]
-34.9%: max response [10]

C=CC(=O)OCCCCCC(C)C
inactive: activation [6] 3.1% | Potency [8] | activation [4] 1.09% | Potency [11] | Potency [12] | activation [14] 1.07%
38.5%: max response [10]
